High-throughput results deposited in PubChem BioAssay by The Scripps Research Institute Molecular Screening Center.
hcDAF-12 act: activators of H. contortus DAF-12 nuclear receptor | HEK293 hcDAF-12 lit1-tk-luc reporter, luminescence; 0% DMSO, 100% Δ7-dafachronic acid | activation, % at 6.8 µM | 370,000 compounds, 1.4% hits | AID 652067;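 active = activation above the mean of all tested compounds plus 3 SD, cut at about 5.5% in these data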;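 also: 100% = response to 3 µM Δ7-dafachronic acid high control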
ssDAF-12 act: activates DAF-12 receptor from parasite S. stercoralis. activation, % at 6.8 µM. 370,000 compounds, 1% hits. AID 652126. HEK293 ssDAF-12/GRIP1 lit1-tk-luc reporter, luminescence; % of 3 µM dafachronic acid response;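 active = activation above the mean over all tested compounds plus 3 SD, cut at about 0.9% in these data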;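 also: 0% = DMSO-only wells and 100% = 3 µM delta7-dafachronic acid wells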
SMARCA2 activ: SMARCA2 function activation, primary screen; activation, % at 9.1 µM; 370,000 compounds, 1% hits; MG213 cells, MMTV-luciferase reporter, dexamethasone, overnight; AID 652017; in the data active = activation above about 7.8%;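 also: 0% = vehicle wells and 100% = reference activator wells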
DAX1 inh-1: inhibits human nuclear receptor DAX1 | HEK293 Gal4-DAX1 luciferase reporter, luminescence | inhibition, % at 6.75 µM | 340,000 compounds, 0.99% hits | AID 504766;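 active = inhibition above the mean over all tested compounds plus 3 SD, cut at about 4.2% in these data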;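 also: 0% = DAX1-transfected cells with DMSO and 100% = empty-vector control cells with DMSO; inhibition shows as a rise in luminescence from relieved DAX1 repression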
Target sequence (P51843 207-470 limits assumed): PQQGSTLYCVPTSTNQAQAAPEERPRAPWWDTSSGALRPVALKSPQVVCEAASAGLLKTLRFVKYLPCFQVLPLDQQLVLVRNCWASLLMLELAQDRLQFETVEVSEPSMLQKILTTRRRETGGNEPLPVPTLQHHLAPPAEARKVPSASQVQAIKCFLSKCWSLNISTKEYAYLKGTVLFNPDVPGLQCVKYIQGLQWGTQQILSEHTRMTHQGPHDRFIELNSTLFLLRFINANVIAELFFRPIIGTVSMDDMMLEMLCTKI
DAX1 inh-2: inhibitors of DAX1 repression of SF-1 activated StAR promoter | inhibition, % at 6.8 µM | 370,000 compounds, 1.1% hits | HEK293T StAR-luciferase reporter, SF-1/DAX-1 repression relief;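 active = inhibition above the mean over all tested compounds plus 3 SD, cut at about 3.6% in these data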;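 also: 0% = DAX-1 cells with DMSO and 100% = cells lacking DAX-1 with DMSO; higher inhibition means more luminescence from relief of DAX-1 repression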
hgDAF-12 ag: activates the H. glycines DAF-12 receptor ligand-binding domain | HEK293 GAL4-hgDAF12 UAS-luciferase reporter, agonist luminescence; normalized to butyrate control | 370,000 compounds, 1.8% hits | activation, % at 6.8 µM;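 active = activation above a cutoff set at the mean of all screened compounds plus 3 SD, cut at about 10% in these data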;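 also: 0% = DMSO wells and 100% = sodium butyrate wells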
DAX1 inh confirm: NR0B1 (human) inhibition, confirmation. shares compounds with DAX1 inh-2. 2,400 compounds, 87% hits. inhibition, % at 6.8 µM. AID 652134. HEK293T StAR-promoter luciferase reporter, SF-1/DAX-1 repression;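 active = inhibition above the average of every tested compound plus 3 SD, cut at about 3.8% in these data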;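 also: 0% = DAX-1 cells with DMSO and 100% = no DAX-1 control cells with DMSO; active compounds raise luminescence by relieving repression of the StAR reporter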
SF1 mutant ctr: nonselective inhibitor or artifact in SF-1 mutant DAX1 counter-screen | shares compounds with DAX1 inh-2 | HEK293 StAR-luciferase, SF-1 AF2 mutant, luminescence | inhibition, % at 6.8 µM | 2,400 compounds, 78% hits | AID 652136;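 active = inhibition above the mean of all tested compounds plus 3 SD, cut at about 3% in these data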;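 also: 0% = DAX-1 transfected cells with DMSO and 100% = cells without DAX-1 with DMSO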
SMARCA2 conf: confirmation of SMARCA2 (BRM) function activators | 3,500 compounds, 30% hits | AID 652260 | activation, % at 9.1 µM | MG213 cells, MMTV-luciferase with dexamethasone, luminescence, overnight; MG213 cells expressing E1A, Rb sequestered; DMSO wells 0%, reference activator 100% | shares compounds with SMARCA2 activ;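 active = activation above its plate's cutoff, the mean activation of tested wells plus 3 SD, cut at about 7.9% in these data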
GAL4-VP16 Luc: counter-screen for SMARCA2 activators: GAL4-VP16 luciferase reporter activation | shares compounds with SMARCA2 activ | HEK293 GAL4-VP16 pG5luc reporter, luciferase luminescence; scaled: DMSO wells 0%, SAHA wells 100% | activation, % at 9.1 µM | 3,500 compounds, 41% hits;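 active = activation above the solvent-only control well mean plus 3 SD, averaged across control plates, cut at about 5.2% in these data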
LXR ag: counter-screen for hcDAF-12 agonists: agonists of human LXR-beta; shares compounds with hcDAF-12 act; HEK293 Gal4-LXR tk-luc reporter, luminescence, 24 h; normalized: DMSO 0%, positive control 100%; activation, % at 6.8 µM; 3,400 tested, under 10 active; AID 743027;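 active = mean percent activation of the reporter above a cutoff set as the average over tested compounds plus their standard deviation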
Target sequence (P55055 whole entry, looked up, the tested form may be a part): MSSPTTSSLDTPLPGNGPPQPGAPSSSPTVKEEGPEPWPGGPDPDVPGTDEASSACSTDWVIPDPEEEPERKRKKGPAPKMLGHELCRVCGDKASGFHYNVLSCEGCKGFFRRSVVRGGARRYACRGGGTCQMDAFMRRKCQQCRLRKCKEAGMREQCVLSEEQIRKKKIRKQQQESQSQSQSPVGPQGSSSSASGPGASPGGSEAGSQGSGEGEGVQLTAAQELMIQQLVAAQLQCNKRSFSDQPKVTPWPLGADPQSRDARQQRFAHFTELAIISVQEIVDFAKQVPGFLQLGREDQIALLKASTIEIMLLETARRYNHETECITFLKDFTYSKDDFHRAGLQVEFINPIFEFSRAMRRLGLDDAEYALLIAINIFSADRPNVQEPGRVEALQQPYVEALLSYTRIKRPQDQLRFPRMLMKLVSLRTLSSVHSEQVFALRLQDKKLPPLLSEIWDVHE
hcDAF12 ag: confirmation of H. contortus DAF-12 agonists; shares compounds with hcDAF-12 act; HEK293 hcDAF-12 lit1-tk-luc reporter, luminescence; % of Δ7-dafachronic acid response; activation, % at 6.8 µM; 3,400 compounds, 61% hits;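 active = mean activation across triplicate tests above the threshold derived from the earlier primary screen, cut at about 5.5% in these data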;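 also: 0% = DMSO only wells and 100% = 3 µM Δ7-dafachronic acid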
Starred values were filed as active, the others as inactive; . = no result given; ! = not confirmed by another sample. Compounds with a hit are over-represented: about 4.8% of the library has one in this group of screens.

SMILES | hcDAF-12 act | ssDAF-12 act | SMARCA2 activ | DAX1 inh-1 | DAX1 inh-2 | hgDAF-12 ag | DAX1 inh confirm | SF1 mutant ctr | LXR ag | hcDAF12 ag | others
COC(=O)C1=C(C)N(Cc2ccc(C(F)(F)F)cc2)C(=NCc2ccc(OC)cc2)NC1c1ccccc1C(F)(F)F (configuration not stated) | 2 | -1 | 0 | . | -1 | 1 | . | . | . | .
Cc1ccc(/C=N/Nc2ccc(Cl)c(C(=O)O)c2)s1 | 19* | 4.1* | 2 | -2 | 6.7* | 22* | 12* | 9.1* | 2 | 12*
Cc1c(C(=O)NC2=NCCS2)oc2ccccc12 | 19* | 2.7* | 4 | 1 | 5.3* | 14* | 14* | 7.2* | 2 | 21*
COc1cc(/C=N/N=C(\N)c2nonc2N)ccc1O | 0 | -1 | 2 | 2 | 2 | 8 | . | . | . | .
CCOc1ccc(OCCSc2nnnn2-c2ccccc2)cc1 | -2 | -1 | 1 | -1 | -1 | 2 | . | . | . | .
O=C(Nc1nc2ccccc2[nH]1)c1ccc(F)cc1 | 8.0* | 1.2* | 3 | -2 | 5.3* | 13* | 14* | 8.9* | 1 | 5
O=C(Nc1ccc2c(c1)OCCO2)c1ccccc1Cl | 7.2* | 0 | 1 | 2 | 9.0* | 12* | 16* | 9.4* | 1 | 8.1*
c1ccc(-c2cn3c4c(sc3n2)CCCC4)cc1 | 8.5* | 0 | -1 | -3 | 6.2*! | 5 | 10.0* | 1 | 1 | 19*
O=C(NCc1ccccc1)C(c1ccccc1)n1c(-c2ccncc2)nc2ccccc21 (configuration not stated) | 1 | -1 | 0 | . | 1 | 0 | . | . | . | .
COc1ccc(C2C(C(=O)Nc3cc(Cl)ccc3F)CCC(=O)N2c2ccc(OC)cc2)cc1 (configuration not stated) | -2 | -2 | 2 | . | -1 | -3 | . | . | . | .
C/C(CC(=O)Nc1ccc(Cl)c(C(F)(F)F)c1)=N\NC(=O)c1cnccn1 | 0 | -1 | 2 | 0 | 0 | 4 | . | . | . | .
Cc1occc1C(=O)N/N=C/c1ccc[nH]1 | 3 | 0 | 8.2* | 2 | 5.2* | 11* | 3 | 1 | . | . | SMARCA2 conf=3;GAL4-VP16 Luc=2
Cc1ccc(/C=N/Nc2nc3ccccc3s2)o1 | 21* | 2.8* | 2 | 1 | 6.2* | 13* | 16* | 9.1* | 2 | 21*
Cc1cc(-c2n[nH]c(=S)n2N=Cc2cccc(OCc3ccccc3)c2)n[nH]1 | 0 | -1 | -3 | . | 2 | 3 | . | . | . | .
CCN(CC)CCCNC(=O)c1oc(=O)c2ccccc2c1-c1ccc(C)cc1 | 2 | -2 | 3 | . | 1 | 4 | . | . | . | .
O=C(/C=C/Nc1cccc(O)c1)c1ccccc1 | 7.0* | 0 | 8.1* | -2 | 6.6* | 7 | 13* | 6.0* | 2 | 13* | SMARCA2 conf=6;GAL4-VP16 Luc=8.1*
CC(C)c1ccc(-n2cnn(-c3ncccc3[N+](=O)[O-])c2=O)cc1 | 22* | 2.4* | 3 | 1 | 6.8* | 22* | 20* | 10* | 2 | 14*
Cc1ccc(CNS(=O)(=O)c2c(C)[nH]c(C)c2C(=O)N2CCCCC2)cc1 | -2 | -1 | -2 | 0 | 1 | 3 | . | . | . | .
O=C(Nc1ncccc1O)c1ccc2ccccc2c1 | 9.9* | 0 | 6 | 0 | 10* | 12* | 14* | 7.4* | 1 | 6.9*
O=C(Nc1cccc([N+](=O)[O-])c1)c1cc2ccccc2cc1O | -2 | -2 | -10 | -7 | -3 | -6 | . | . | . | .
COc1cccc(-c2nc3n(n2)CCc2ccccc2-3)c1 | 17* | 2.0* | 4 | 4.3* | 8.3* | 20* | 7.5* | 4.1* | 1 | 16*
O=C(O)c1cc(N/N=C/C(Cl)=C/c2ccccc2)ccc1Cl | 11* | 2.2* | 7 | -4 | 13* | 28* | 22* | 12* | 2 | 13*
O=C(Nc1ccncc1)c1cc2ccccc2cc1O | 6.7* | 0 | 2 | 2 | 6.2* | 12* | 7.3* | 5.8* | 1 | 6.3*
O=C(NC(=S)Nc1ccc(Br)cn1)c1cncc(Br)c1 | -1 | -1 | 3 | 0 | 0 | 0 | . | . | . | .
CC1=NN(c2ccccc2)C(=O)C1 | 2 | 0 | -7 | -1 | 0 | 3 | . | . | . | .
SMILES | hcDAF-12 act | ssDAF-12 act | SMARCA2 activ | DAX1 inh-1 | DAX1 inh-2 | hgDAF-12 ag | DAX1 inh confirm | SF1 mutant ctr | LXR ag | hcDAF12 ag | others
Cc1ccnc(NC(=O)Cc2ccc(-c3ccccc3)cc2)c1 | 9.9* | 1.3* | 42* | 3 | 15* | 34* | 21* | 1 | 2 | 9.6* | SMARCA2 conf=37*;GAL4-VP16 Luc=9.1*
c1ccc(-c2cc3nc(NCc4cccs4)ccn3n2)cc1 | 10* | 1 | 0 | . | 7.8* | 12* | 16* | 8.1* | 2 | 6.6*
Clc1ccc(-c2nc3n(n2)Cc2ccccc2-3)cc1 | 17* | 3.5* | 5 | 3 | 5.1* | 17* | 13* | 5.5* | 2 | 24*
Cc1ccn2c(CC(C)(C)C)c(-c3ccc(F)cc3)nc2c1 | 6.7* | 1 | 5 | 3 | 5.6* | 10 | 8.8* | 6.6* | 1 | 4
Cc1cc(C)c2nc(NC(=O)c3ccco3)sc2c1 | 6.6* | 1.0* | 6 | 0 | 19* | 10 | 13* | 3 | 2 | 9.2*
Cc1ccc(CN2CCCCC(NC(=O)c3ccc(Br)cc3)C2=O)cc1 (configuration not stated) | -3 | -2 | -2 | . | -1 | 2 | . | . | . | .
CC(=O)N1CCN(c2ccc(N3CCN(C(C)=O)[C@H](C)C3)c(C)c2)[C@H](C)C1 | -3 | -1 | -7 | . | -4 | -4 | . | . | . | .
CCCCNC(=O)CCC(=O)Nc1ccc2nc(N3CCOCC3)cc(C)c2c1 | 1 | 0 | 3 | 0 | 1 | 4 | . | . | . | .
Cc1cc(C)n(-c2ncccc2[N+](=O)[O-])n1 | 1 | 0 | -2 | 0 | -1 | 0 | . | . | . | .
